Only some compounds are listed: those with a hit (about 2.4% of all), similar ones and a draw of the others.
SENP7 inh = SENP7 protease inhibition. Q9BQF6. recombinant SENP7, Z-RLRGG-aminoluciferin luminescence, 40 min. inhibition, % at 5 µM. actives 1.5% (n = 330,000). AID 434973;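 active = inhibition above about 50% at the single test dose, limit read from the data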
SENP8 block-1 = blocks the human protease SENP8; purified SENP8, Z-RLRGG-aminoluciferin cleavage, luminescence; inhibition, % at 10 µM; actives 1.2% (n = 330,000); in the data active = inhibition above about 50%
SENP8 block-2 = SENP8 (human) protease inhibition | actives 0.64% (n = 360,000) | AID 602440 | recombinant SENP8, Nedd8 substrate fluorescence | inhibition, % at 20 µM | Q96LD8; in the data active = inhibition mostly above about 40%, no sharp cut-off; inactive = mostly below about 27%
Platelet DG rel = platelet dense granule release activity; AID 1663; actives 0.22% (n = 300,000); inhibition, %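 (compounds screened at 7.5 µM in platelet-rich plasma)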; human platelet-rich plasma, SFLLRN dense granule ATP release, luminescence;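 active = mean replicate score, as percent of positive control, at or above 50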
SENP6 block = blocks the human protease SENP6; Q9GZR1; Recombinant SENP6 catalytic domain, aminoluciferin luminescence; inhibition, % at 10 µM; actives 1.8% (n = 330,000); AID 2599;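 active = inhibition above about 50% at the single tested dose, limit read from the data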
Target sequence (Q9GZR1 628-1112 limits assumed): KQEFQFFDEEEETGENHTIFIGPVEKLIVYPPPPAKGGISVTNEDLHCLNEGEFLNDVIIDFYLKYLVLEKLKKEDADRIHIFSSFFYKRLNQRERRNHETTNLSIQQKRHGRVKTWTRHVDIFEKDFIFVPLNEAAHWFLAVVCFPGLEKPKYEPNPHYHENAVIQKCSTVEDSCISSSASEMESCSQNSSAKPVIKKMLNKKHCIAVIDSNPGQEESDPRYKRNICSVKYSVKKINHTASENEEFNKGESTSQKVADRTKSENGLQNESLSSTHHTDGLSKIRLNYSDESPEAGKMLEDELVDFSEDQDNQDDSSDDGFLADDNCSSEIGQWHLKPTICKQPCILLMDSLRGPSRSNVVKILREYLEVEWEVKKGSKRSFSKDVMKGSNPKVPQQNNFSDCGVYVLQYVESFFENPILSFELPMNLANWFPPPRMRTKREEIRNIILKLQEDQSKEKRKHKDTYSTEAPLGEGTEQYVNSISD
SENP8 confirm = confirmation of human SENP8 protease inhibitors; AID 488912; inhibition, % at 12.5 µM; shares compounds with SENP7 inh; actives 40% (n = 6,200); Recombinant SENP8, Z-RLRGG-aminoluciferin luminescence, 60 min;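 active = mean inhibition across replicates above about 50%, limit read from the data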
SENP6 confirm = confirmation of human SENP6 protease inhibitors; shares compounds with SENP7 inh; recombinant SENP6, Z-RLRGG-aminoluciferin luminescence; inhibition, % at 12.5 µM; actives 58% (n = 6,200); AID 488915
SENP7 conf = confirmation of human SENP7 protease inhibitors | AID 488917 | shares compounds with SENP7 inh | recombinant SENP7, Z-RLRGG-aminoluciferin luminescence, 40 min | actives 69% (n = 6,200) | inhibition, % at 12.5 µM
Casp3 select = caspase-3 inhibition (SENP selectivity assay) | shares compounds with SENP7 inh | inhibition, % at 12.5 µM | AID 488918 | purified caspase-3, Z-DEVD-aminoluciferin luminescence, 60 min | actives 60% (n = 6,200);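 active = mean inhibition above about 50%, limit read from the data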
SENP luc ctr = interferes with luciferase luminescence in SENP counter-screen; Pre-incubated SENP8/Z-RLRGG-aminoluciferin, luciferase luminescence interference; AID 488919; inhibition, % at 12.5 µM; actives 39% (n = 6,200); shares compounds with SENP7 inh;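 active = mean inhibition above about 50% when retested at one dose, limit read from the data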
Hits are given with their value; – = inactive; · = no result given.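 Rule for the calls, unless noted: active = mean inhibition above about 50% in the one-dose retest (limit read from the data); inactive = the rest.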

SMILES	SENP7 inh	SENP8 block-1	SENP8 block-2	Platelet DG rel	SENP6 block	SENP8 confirm	SENP6 confirm	SENP7 conf	Casp3 select	SENP luc ctr
Cc1cc2ncn(S(=O)(=O)c3ccc(S(N)(=O)=O)cc3)c2cc1C	·	·	–	·	·	·	·	·	·	·
CC(c1ccccc1)N1CC(C(=O)Nc2ccc(F)cc2)CC1=O (configuration not stated)	–	–	–	·	–	·	·	·	·	·
CC1(C)CC(=O)C2=C(C1)NC1=C(C(=O)c3ccccc31)C2c1cc([N+](=O)[O-])ccc1O (configuration not stated)	–	–	–	–	–	·	·	·	·	·
Cc1c(C(=O)N(C)C(C)c2ccccn2)oc2c(F)cccc12 (configuration not stated)	–	–	–	–	–	·	·	·	·	·
O=C(COc1ccccc1C(=O)c1cnn(-c2ccccc2)c1)Nc1ccccc1	–	–	–	–	–	·	·	·	·	·
C=C(C)c1sc(-c2ccc(Cl)cc2)nc1C	–	–	–	–	70	–	–	85	–	–
c1ccc(-c2ccc(-n3ccnc3)cc2)cc1	–	–	–	–	53	–	–	72	56	63
Cc1ccc(C2=NNC(c3cccc(F)c3)S2)cc1 (configuration not stated)	95	87	–	–	89	–	51	–	51	–
COc1ccc(-n2cc(C(=O)c3ccccc3O)cn2)cc1	100	94	–	–	95	96	98	102	96	95
N=c1oc2cc(O)ccc2cc1C(=O)Nc1ccc(F)cc1	98	92	–	–	96	91	94	100	84	62
O=C(CSc1nnc(NC(=O)c2ccccc2F)s1)Nc1ccccc1F	61	69	–	–	80	–	79	91	87	–
CCC(C)NC(=O)C1CCN(C(=O)N(C)C)CC1 (configuration not stated)	102	–	–	–	–	–	–	–	–	–
Cc1occc1C(=O)N/N=C/c1ccccc1[N+](=O)[O-]	73	–	–	–	56	–	–	85	84	–
COc1ccc(C(=O)Nc2nccs2)cc1	–	–	–	–	52	–	–	63	64	–
O=C(Nc1ccc2ccccc2c1)c1onc2c1CCCC2	51.8	64.9	–	–	80.2	–	81.5	93.0	60.5	–
COc1cc(C)ccc1S(=O)(=O)NC(=O)C1(C)CCN1C(=O)C1(c2ccc(Cl)cc2)CCC1 (configuration not stated)	·	·	–	·	·	·	·	·	·	·
CCOC(=O)C1CCN(S(=O)(=O)c2cn(C)cn2)CC1	–	–	–	–	–	·	·	·	·	·
O=C(COc1ccc(S(=O)(=O)N2CCOCC2)cc1)N1CCc2ccccc2C1	–	–	–	–	–	·	·	·	·	·
CN1CCN(C(=O)CCN2C(=O)/C(=C/c3cccc(Br)c3)SC2=S)CC1	–	–	–	–	–	·	·	·	·	·
COCCN(C(=O)CSc1nnc(-c2ccc(C(C)(C)C)cc2)n1N)c1c(N)n(CC(C)C)c(=O)[nH]c1=O	–	–	–	–	–	·	·	·	·	·
CCOc1ccc(-n2c(C)nc3cc(C(=O)NCC4CCCO4)ccc32)cc1 (configuration not stated)	–	–	–	–	–	·	·	·	·	·
CCOC(=O)CSc1nnc(Cn2nnc3ccccc32)n1-c1ccc(F)cc1	–	–	–	–	–	·	·	·	·	·
O=C1CC2(CCN(C(=O)c3ccc(F)cc3)CC2)Oc2ccccc21	–	–	–	–	–	·	·	·	·	·
CS(=O)(=O)N(CC(=O)NCC1CCCO1)c1ccc(Cl)c(Cl)c1 (configuration not stated)	–	–	–	–	–	·	·	·	·	·
O=C(NNC(=S)Nc1ccccc1Cl)c1ccccc1Br	67	73	–	–	73	–	–	–	–	–
SMILES	SENP7 inh	SENP8 block-1	SENP8 block-2	Platelet DG rel	SENP6 block	SENP8 confirm	SENP6 confirm	SENP7 conf	Casp3 select	SENP luc ctr
CC(=O)c1sc(NC(=O)c2cccs2)nc1C	62	–	–	–	62	–	52	81	84	–
C=CCOC(=O)c1sc(NC(=O)c2ccco2)nc1C	56	–	–	–	–	–	–	–	–	–
N#CC(=C1CCCC1)c1nc(-c2ccccc2)cs1	65	65	–	–	77	–	64	88	54	–
CN(CC(=O)Nc1ccc(F)cc1)C(=O)Cn1cnc2ccc([N+](=O)[O-])cc2c1=O	–	–	–	·	–	·	·	·	·	·
CCOc1cc(C)c(Cl)cc1S(=O)(=O)N(CC)CC	–	63	–	–	–	–	–	–	–	–
CCOC(=O)C1(CC2CC2)CCN(S(=O)(=O)/C=C/c2ccccc2)CC1	–	–	–	–	–	·	·	·	·	·
O=c1oc2ccccc2nc1/C=C(O)/C=C\c1ccccc1	–	–	–	–	–	·	·	·	·	·
O=C(Cn1[nH]c(=O)c2ccccc2c1=O)NCCN1C(=O)S/C(=C\c2ccccc2)C1=O	–	–	–	·	–	·	·	·	·	·
COc1ccc(NC(=O)c2ccc(C)cc2)cc1	–	–	–	–	63	–	–	71	68	–
CCOc1cc(Cl)c(CNCCCN2CCOCC2)cc1OC	–	–	–	–	–	·	·	·	·	·
CSc1cccc(NC(=O)Nc2ccccc2)c1	–	–	–	–	–	·	·	·	·	·
Nc1cccc2c1C(=O)N(CCOc1ccc(F)cc1)C2=O	54.7	–	–	–	68.3	54.7	–	84.7	53.1	–
COc1ccc(C(=O)CC(=O)c2ccccc2O)cc1	–	–	–	–	51	–	–	83	–	54
CCCN1CCN(C(=O)c2cc3c(s2)-c2ccccc2OC3)CC1	55.8	65.1	–	–	70.9	80.0	79.7	91.8	84.1	79.0
Cc1cccnc1Nc1nc(-c2ccccc2)cs1	97.2	92.3	–	–	96.9	–	96.4	101.6	81.8	73.9
CN1CCC(=NNC(=O)C(=O)NC2CCCCC2)CC1	–	–	–	–	–	·	·	·	·	·
Cc1c(C(=O)O)cccc1-c1ccc(/C=C2\SC(=O)NC2=O)o1	91	98	–	–	98	99	100	103	97	97
Oc1cccc(/C=C/c2ccc3cccc(O)c3n2)c1	96.4	94.4	–	–	94.0	97.4	98.5	102.1	91.8	97.3
COc1ccc(-c2nnc(-c3cccs3)o2)cc1OC	68	–	–	–	63	58	56	86	81	–
CCOc1ccc(Cl)cc1S(=O)(=O)N1CCC(C(=O)NCc2cccnc2)CC1	–	–	–	–	–	·	·	·	·	·
COc1ccc(C/C(C)=N/NC(=O)C2COc3ccccc3O2)cc1 (configuration not stated)	–	–	–	–	–	·	·	·	·	·
Fc1ccc(-c2csc(Nc3ccccn3)n2)c(F)c1	86	87	–	–	87	72	87	99	68	–

High-throughput results deposited in PubChem by several laboratories.
